Shown are actives, neighbours in structure and some others; about 1.4% of the full set was active somewhere.
uPA generation: qHTS for Inhibitors of Cell Surface uPA Generation; AID 540303, 2011; 330,000 compounds, 0.31% hits; Potency, µM (doses to about 38.3 µM), usual class: inhibitors; cell surface uPA generation assay, qHTS; active = well fitted inhibition curve with a large enough effect; inconclusive = small, poorly fitted or top-dose-only effect; inactive = no such curve, though single readings can be large or run the other way; tested in mouse RAW 264.7 cells; also: nearly all actives have a fitted effect of over 55% in size
p53 reactivator: qHTS assay for re-activators of p53 using a Luc reporter. AID 504706, 2011. H1299 p53-A138V BP100-luciferase reporter, luminescence, 24 h. 320,000 compounds, 0.063% hits. Potency, µM (highest dose often 92.2 µM), most hits filed as activators; also: nearly all actives have a fitted effect of over 45% in size
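H1299 (p53-null), stable ts p53-A138V + BP100-Luc; 1000 cells/well, Opti-MEM/10% FBS; cpd 4 pt, 1:5; 24 h, 37 deg C, 5% CO2; detection reagent 10 min RT; luminescence.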
S-ASM inh: Inhibitors of Secretory Acid Sphingomyelinase (S-ASM): qHTS; placental ASM, HMU-PC fluorogenic substrate, 60 min; Potency, µM (doses to about 57.5 µM), actives largely listed as inhibitors; Sphingomyelin phosphodiesterase (Homo sapiens), P17405; AID 504937, 2011; 340,000 compounds, 0.006% hits
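qHTS format. ASM enzyme prepared from human placenta hydrolyses the fluorogenic substrate HMU-PC0 (9 uM final) over 60 min at 37 °C after a 10 min compound preincubation.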
KCNH2 3.1 inh: qHTS for Inhibitors of KCHN2 3.1: Mutant qHTS. Potassium voltage-gated channel subfamily H member 2, brain isoform KCNH2 3.1 (human). U2OS KCNH2 3.1, thallium flux FluxOr; stronger effect = lower value. activity change, % (tested at about 1.8 µM). 340,000 compounds, 0.95% hits. AID 720553, 2013;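 active = maximum activity change below -70%; inconclusive = maximum activity change from -70% to -50%; inactive = maximum activity change above -50%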;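 also: thallium influx rate constant from kinetic fluorescence after stimulation buffer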
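Virally transduced U2OS (3.1 isoform, 4 h infection in dark at RT) → overnight 37 C → FluxOr + Red40 in HBSS/HEPES, 45 min → stimulation buffer, 2 min kinetic read → rate constant vs DMSO controls.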
MmCpn inh: Inhibitors of TCP-1 ring complex (TRiC) of Methanococcus maripaludis (MmCpn): qHTS; purified Mm-Cpn ATPase, ADP Transcreener TR-FRET; 330,000 compounds, 0.031% hits; Potency, µM (top dose mostly 76.9 µM), hits mostly inhibitors; Chaperonin Mm-Cpn (Methanococcus maripaludis); AID 504842, 2011; also: nearly all actives have a fitted effect of over 80% in size
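Purified archaeal chaperonin (25 nM final) was preincubated with compound for 10 min at 37°C, then ATP (10 uM final) was added for 30 min at 37°C in Tris pH 7.4/KCl/MgCl2/DTT buffer. ADP was quantified by HTRF Transcreener TR-FRET.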
KCNH2 WT inh: qHTS for Inhibitors of KCHN2 3.1: Wildtype qHTS; Voltage-gated inwardly rectifying potassium channel KCNH2 (Homo sapiens), Q12809; U2OS, BacMam KCNH2, thallium flux FluxOr; stronger effect = lower value; activity change, % at 1.84 µM; 340,000 compounds, 0.37% hits; AID 720551, 2013;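 active = maximum activity change below -70%; inconclusive = maximum activity change between -70% and -50%; inactive = maximum activity change above -50%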
Target sequence (Q12809 whole entry, looked up): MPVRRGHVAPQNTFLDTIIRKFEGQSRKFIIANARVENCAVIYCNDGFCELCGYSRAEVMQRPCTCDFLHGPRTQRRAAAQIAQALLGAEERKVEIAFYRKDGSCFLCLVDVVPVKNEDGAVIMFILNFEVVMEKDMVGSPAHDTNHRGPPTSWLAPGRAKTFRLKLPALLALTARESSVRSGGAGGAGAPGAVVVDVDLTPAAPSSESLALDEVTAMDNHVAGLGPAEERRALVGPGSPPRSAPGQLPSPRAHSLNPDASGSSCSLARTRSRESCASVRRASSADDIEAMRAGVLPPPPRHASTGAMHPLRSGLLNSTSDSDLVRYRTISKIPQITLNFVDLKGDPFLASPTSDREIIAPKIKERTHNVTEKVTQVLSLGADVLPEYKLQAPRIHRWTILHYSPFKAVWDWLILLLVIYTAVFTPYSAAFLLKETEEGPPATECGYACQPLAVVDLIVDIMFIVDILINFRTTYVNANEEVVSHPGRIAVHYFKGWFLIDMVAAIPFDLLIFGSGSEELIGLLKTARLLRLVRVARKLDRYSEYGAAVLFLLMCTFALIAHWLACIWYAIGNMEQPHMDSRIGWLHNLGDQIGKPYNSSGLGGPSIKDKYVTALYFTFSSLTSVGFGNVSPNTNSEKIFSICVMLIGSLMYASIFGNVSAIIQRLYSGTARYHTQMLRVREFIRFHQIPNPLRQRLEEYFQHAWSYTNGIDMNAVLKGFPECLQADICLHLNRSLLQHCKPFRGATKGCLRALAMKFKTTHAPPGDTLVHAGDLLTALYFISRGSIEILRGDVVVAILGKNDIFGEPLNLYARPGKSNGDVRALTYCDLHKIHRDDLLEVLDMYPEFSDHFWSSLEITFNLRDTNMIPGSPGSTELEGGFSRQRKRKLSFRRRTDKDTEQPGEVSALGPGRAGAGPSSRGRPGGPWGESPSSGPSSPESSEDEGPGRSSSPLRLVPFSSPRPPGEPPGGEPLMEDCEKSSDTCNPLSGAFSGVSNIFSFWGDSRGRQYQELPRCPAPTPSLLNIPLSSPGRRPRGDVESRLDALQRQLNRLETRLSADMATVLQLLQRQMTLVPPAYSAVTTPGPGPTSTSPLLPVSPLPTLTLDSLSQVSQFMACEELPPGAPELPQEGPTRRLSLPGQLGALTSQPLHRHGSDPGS
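U2OS cells transduced with wild-type KCNH2 virus are loaded with FluxOr dye for 45 min, and thallium flux is measured in kinetic reads before and after stimulation buffer. Rate constants are normalized to DMSO controls.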
Of the large screens only hits and unclear results are named; the others gave an inactive call. Unless noted, calls follow the shape of the dose curve; as a rule, active = well fitted curve in the direction sought with a large enough effect; inconclusive = small, poorly fitted or top-dose-only effect, or another doubt; inactive = no such curve, though single readings can be large; an effect the other way counts as inactive or inconclusive.

Cc1ccccc1OCC(=O)NNC(=O)C1CC(=O)N(c2ccc3c(c2)OCCO3)C1 (stereo not given)	none
CC(=O)c1ccc(Nc2nc(-c3cccnc3)cs2)cc1	KCNH2 WT inh -81
CCOc1ccc(NC(=O)CC2C(=O)N(CC)C(=S)N2CCN2CCOCC2)cc1 (stereo not given)	KCNH2 3.1 inh -88
COc1ccc(C(=O)N2CCC(C(=O)c3ccc(F)cc3)CC2)cc1	none
COc1cc(/C=N/NC(=O)CCN2CCN(C(c3ccccc3)c3ccccc3)CC2)ccc1O	KCNH2 3.1 inh -105.9
CCOC(=O)c1c(C)[nH]c(C)c1S(=O)(=O)NCC1CCN(Cc2ccc(C)cc2)CC1	none
COC(=O)c1ccccc1NC(=O)c1ccccc1OC	none
O=C(NCc1nc2ccccc2[nH]1)C1=C[C@@H](c2ccc(Br)cc2)C[C@@H](OCCCCO)O1	KCNH2 3.1 inh -89 (no result: MmCpn inh)
Cc1nc2c(cc1N)nc(C)n2Cc1ccccc1	none (no result: p53 reactivator)
COc1ccc(C)cc1NC(=O)c1ccc(CN2CCN(c3ccccc3)CC2)cc1	KCNH2 3.1 inh -104, MmCpn inh inconclusive
O=C(Nc1cc2c(cc1[N+](=O)[O-])OCCO2)c1cccnc1	p53 reactivator inconclusive
O=[N+]([O-])c1cccc(-c2ccc(C(=S)N3CCN(c4ccc(F)cc4)CC3)o2)c1	none
Cc1ccc(NC(=O)c2ncn(CCCNCCCN(C)C)n2)cc1C	none (no result: p53 reactivator, MmCpn inh)
O=C(NCc1ccco1)C12CN(Cc3ccccc3)CC1C(c1cccc([N+](=O)[O-])c1)=NO2 (stereo not given)	none
CC(C)Nc1ccc(Nc2ccnc3cc4ccccc4cc23)cc1	KCNH2 3.1 inh -91
COc1ccccc1C(=O)Nc1cc2c(cc1C(=O)O)OCCCO2	KCNH2 3.1 inh -80
Oc1cccc(/C=N/Nc2nn3cnnc3c3ccccc23)c1	uPA generation inconclusive, KCNH2 3.1 inh -113.9
COc1ccccc1C(=O)Nc1ccnn1C1CCN(CCC(C)c2ccc(C)o2)CC1 (stereo not given)	KCNH2 3.1 inh -98, KCNH2 WT inh -104
CCSc1ccc2c(c1)N(CCCN1CCN(C)CC1)c1ccccc1S2	KCNH2 3.1 inh -73
CCCCOC(=O)c1ccc(NC(=O)COC(=O)CN2C(=O)NC3(CCCC3)C2=O)cc1	none (no result: p53 reactivator, S-ASM inh, MmCpn inh)
Cc1cccc(/C=C/C(=O)c2ccc([N+](=O)[O-])o2)c1	uPA generation 7.1µM
Cc1cc2c(s1)c(C=O)c(C(=O)NCc1ccccc1F)n2C	none (no result: uPA generation, p53 reactivator, S-ASM inh, KCNH2 3.1 inh, KCNH2 WT inh)
Cc1c(C(=O)Nc2nnc(C3CC3)s2)oc2ccccc12	p53 reactivator 5µM
Cc1nonc1C1CCCN1Cc1nc(-c2ccccc2Cl)oc1C (stereo not given)	KCNH2 3.1 inh -94.1
Nc1ccc(-c2nc3ccccc3[nH]2)cc1	uPA generation inconclusive (no result: p53 reactivator)
COC(=O)N1C(=O)[C@@](c2ccccc2)(C2CCCC2)N1C(=O)OC	uPA generation 7.1µM
Cc1ccc(S(=O)(=O)N(C)Cc2cc3cc(C)ccc3[nH]c2=O)cc1	KCNH2 3.1 inh -117
Cc1nn2c(NCCN(C)C)c3c(nc2c1-c1ccccc1)CCCC3	none
COc1cccc(NC(=S)NC(Cc2ccccc2)c2ccccc2)c1 (stereo not given)	none (no result: uPA generation, p53 reactivator, S-ASM inh, MmCpn inh)
Cc1cc(S(=O)(=O)Nc2cccnc2)c(C)s1	KCNH2 3.1 inh -72
CC1CCCN(C(=O)CCS(=O)(=O)c2ccc3c(c2)NC(=O)C(C)S3)C1 (stereo not given)	none
COc1ccc(NC(=O)COC(=O)c2ccc(-n3cnnn3)cc2)c([N+](=O)[O-])c1	none
CC(C)(O)CC[C@@H](O)[C@](C)(O)C1CC[C@@]2(O)C3=CC(=O)[C@]4(O)C[C@@H](O)[C@@H](O)C[C@]4(C)C3CC[C@]12C (stereo not given in full)	none
CC(=O)NCCC(=O)Nc1cc(S(=O)(=O)N2CCOCC2)ccc1Oc1ccc(F)cc1	none
Cc1ccc(N=Cc2cc(Cl)cc(Cl)c2O)nc1	KCNH2 WT inh -333.3
O=C(CCNc1ccc(Cl)cc1)c1cccs1	p53 reactivator 16µM
O=C(c1sc2cc([N+](=O)[O-])ccc2c1Cl)N1CCOCC1	KCNH2 WT inh -96.6
COc1cccc(Nc2nc(CN3CCOCC3)nc3sc4c(c23)CCCC4)c1	KCNH2 WT inh -134
Oc1c(Cl)cc(Cl)cc1/C=N/Nc1ncc(Br)cn1	none
C1=CC2=NC34CCCCC3CC3=C(CCCC3)N4C2=CC1=NC1CCCCC1 (stereo not given)	none (no result: p53 reactivator, MmCpn inh)
CN(C)c1ccc(/C=C(\NC(=O)c2ccccc2)C(=O)NCCCn2ccnc2)cc1	none
COc1ccc(C[C@@H]2CN3C(=NC[C@@H]3Cc3ccc(O)cc3)N2C[C@H](C)NC(=O)CCC2CCCCC2)cc1	KCNH2 WT inh -89.4
CN1C(C(=O)NCc2ccc(OC(F)(F)F)cc2)CC2Cn3c(nc4ccccc43)C21 (stereo not given)	none
CCCc1cc(NC(=O)COC(=O)c2nccnc2N)n(-c2ccccc2)n1	none
O=C(NCc1nc2ccccc2[nH]1)C1=C[C@@H](c2ccc(Br)cc2)C[C@@H](OCc2ccc(CO)cc2)O1	uPA generation inconclusive, KCNH2 3.1 inh -97 (no result: MmCpn inh)
CSc1nc(-c2cccs2)c(C#N)c(=O)[nH]1	KCNH2 WT inh -133
ON=C(c1ccccc1)c1ccc2c3c(cccc13)CC2	none (no result: uPA generation, p53 reactivator, S-ASM inh, MmCpn inh)
CC(=O)N/C(=C\c1cccc([N+](=O)[O-])c1)C(=O)NC1CCCCC1	KCNH2 3.1 inh inconclusive
CCN(CCCNC(=O)CNC(=O)c1nn(-c2ccc(OC)cc2OC)c(=O)c2ccccc12)c1cccc(C)c1	none
O=S(=O)(c1ccccc1)N1CCN(c2ccnc3cc(Cl)ccc23)CC1	KCNH2 3.1 inh inconclusive
CCc1c(C)nc2[nH]nc(-c3ccccc3C)n2c1=O	KCNH2 3.1 inh -192.7

Bioassay records from PubChem BioAssay.
